# Measured values from the supplement of paper PMC11417369.
# ± gives the standard deviation of the averaged measurements. Over roughly 25,000 sequences, “ln(normalized median fluorescence intensity)” has its median near 10; the highest 2% begin near 12. Many of the other results were omitted from the sample, so the highest values are more common in it than they were.
# Test system: PfAP2-G AP2 domain (GST-tagged)
# Test: gcPBM binding intensity (ln(normalized median fluorescence intensity)); higher = stronger DNA binding
# Procedure, shortened: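 After 1 h on an Agilent 4 × 180k array of primer-extended double-stranded 36-bp intergenic genomic probes and negative controls, bound GST-tagged P. falciparum DNA-binding domains were detected with Alexa488 anti-GST antibody and scanned at 488 nm. The domains had been expressed in E. coli, and binding took place in 1× PBS with 1% milk, 0.2 mg/ml BSA, 0.5% salmon testes DNA and 0.03% Triton X-100. Binding intensity is the highest Masliner-normalised natural-log median intensity across replicate spots of either probe orientation.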
row,Sequence,gcPBM binding intensity (ln)
1,TGAAAATAGTTAATTTGTACACAAAAATTAAGAAAA [XGTACX_site5794],11.2 ± 0.8
2,TTGAAAATGAAAAAATGTACTTAAAAAAAAGGAACA [XGTACX_site8664],11.2 ± 0.71
3,AAATGTGTTAATGTGCGTACACATATATATAATATT [XGTACX_site2792],11.7 ± 1.1
4,ATATTAATATATGTGGCACACATGTGGAGTCCTATT [CACACA_site213],10.7 ± 0.43
5,CTTATTTAAGAGTATGAACACACATCATACACATAT [CACACA_site9205],10.3 ± 0.23
6,TGACTTTGTTGAATTTGTCCTCTTAACTCATAATAT [GTGCAC_negctrl_site217],10.6 ± 0.48
7,ATGTTGTGTATATATACACACATACATATATATATA [CACACA_site8461],10.4 ± 0.43
8,TTTTTTTTATTAAAAAGTACTAAACAAATTATATAT [XGTACX_site121],11.1 ± 0.73
9,TATAAATATAAATACTGTACATTATATTATATAATA [XGTACX_site2480],11 ± 0.71
10,TACCTAATATGTTATACACACATTAGAAGTACATAT [CACACA_site5375],11.6 ± 1.1
11,TGGAAATTCTCAGGAGTGCATATTTGCAGTTTACGT [GTGCAC_site9768],10.3 ± 0.25
12,AAAGAAGGGGGGGGAAAAAAAAATAAAAGAGGAAAA [XGTACX_negctrl_site92],11 ± 0.77
13,ATATATTTAATTTATGGTACACATAATTTTTTTAGA [XGTACX_site848],11.2 ± 0.79
14,ATATATGAAAATATATGTACACAACATATAAAATAG [XGTACX_site5132],11.4 ± 0.83
15,TATAAATATATATTTTGTACTTAATATAAATTTATA [XGTACX_site7996],11 ± 0.62
16,ATAAATAATATAAATACACACTAAAAAAGATATATA [CACACA_site6397],10.01 ± 0.014
17,TCTTTTTACACCTCTTACATAAAACAAAATAAGGGG [XGTACX_negctrl_site12],10.7 ± 0.38
18,TAATGGTATAAAAAATGTACATGTTTTTTTACAATT [XGTACX_site4285],11.2 ± 0.54
19,TTTTTTTTTTTTTTTTTTTTTTTGCTCAGTGTGGTA [CACACA_negctrl_site29],9.95 ± 0.56
20,ACAATATGCAAAAAGTGTACACATTCATTTATATAA [XGTACX_site1061],11.7 ± 0.86
21,ATTTATATTTAATATACACACATTATTTTTTTATAT [CACACA_site574],9.955 ± 0.021
22,AACTTCTTTTTTATAACACACAAAATATAAATACAA [CACACA_site4313],10.2 ± 0.43
23,ATACATTCTAATACGTGTACATATATATATATATAT [XGTACX_site1881],11.4 ± 0.81
24,CATGTGCATATTAAATGTACATATATACATATATAC [XGTACX_site857],10.9 ± 0.58
